Reference: PubChem BioAssay AID488943 (Broad Institute, 2010)
Results with a measured potency or affinity are listed apart. Active and inactive are the calls of the source.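 The calls were made as follows: active = compounds with a fitted half-maximal inhibitory dose at or below ten times their top tested dose; inconclusive = flat curve at 30 to 70% inhibition, or poor fit; inactive = the rest.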

experiment: C. albicans growth inhibition with fluconazole – CaCi-2 strain, Alamar Blue, dry powder, set 4, dose response (AID 488943); conditions: C. albicans CaCi-2 (fluconazole-resistant clinical isolate) + fluconazole, 48 h; series mostly up to 6 µM

SMILES	outcome
CC(C)C(=O)N1CCN(c2ccnc3cc(Cl)ccc23)CC1	inactive
O=C(C1CC1)N1CCN(c2ccnc3cc(Cl)ccc23)CC1	inactive
O=C(c1ccc(Cl)cc1)N1CCN(c2cc(C(F)(F)F)nc3ccccc23)CC1	inactive
O=C(c1ccc(Cl)cc1)N1CCN(c2cccc(C(F)(F)F)n2)CC1	inactive
CCCC(=O)N1CCN(c2ccnc3cc(Cl)ccc23)CC1	inactive
Cc1cccc(N2CCN(C(=O)c3ccc(Cl)cc3)CC2)n1	inactive
Cc1cc(N2CCN(C(=O)c3ccc(Cl)cc3)CC2)c2ccccc2n1	inactive
O=C(c1ccc(Cl)cc1)N1CCCN(c2ccnc3cc(Cl)ccc23)CC1	inactive
O=C(c1ccc(Cl)cc1)N1CCN(c2ccncc2)CC1	inactive
O=C(c1ccc(Cl)cc1)N1CCN(c2ccnc3ccccc23)CC1	inactive
O=C(c1ccc(Cl)cc1)N1CCNCC1	inactive
O=S(=O)(c1ccc(Cl)cc1)N1CCN(c2ccnc3cc(Cl)ccc23)CC1	inactive
COc1cccc2c(N3CCN(C(=O)c4ccc(Cl)cc4)CC3)cc(C)nc12	inactive
CCCCNC(=O)N1CCN(c2ccnc3cc(Cl)ccc23)CC1	inactive
COc1cccnc1N1CCN(C(=O)c2ccc(Cl)cc2)CC1	inactive
COCCC(=O)N1CCN(c2ccnc3cc(Cl)ccc23)CC1	inactive
